# Compounds with a hit are over-represented: about 4.1% of the library has one in this group of screens.
# PfM18AAP inh – blocks P. falciparum M18 aspartyl aminopeptidase | recombinant PfM18AAP, H-Glu-NHMec fluorogenic cleavage | inhibition, % at 7.35 µM | 290,000 compounds, 1.2% hits;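 active = inhibition above the campaign mean inhibition over all tested compounds plus 3 SD, cut at about 28% in these data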;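 also: 0% = plate median of test compound wells and 100% = 2 mM ZnCl2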
# PolyA inh – blocks polyadenylation in yeast reporter cells; S. cerevisiae SKY197-pL101 polyadenylation reporter, beta-gal luminescence; efflux-impaired pdr1/pdr3 knockout yeast; score 100 = 6 SD above DMSO; activity score, % at 12 µM; 300,000 compounds, 0.02% hits;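 active = lowest replicate activity score at least 50, where 100 means six control SD above control mean; inconclusive = lowest score under 50 but half or more replicates reach 50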;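 also: yeast exposed to compound for 9 h at 30 °C; higher score means more reporter readthrough which indicates perturbed polyadenylation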
# IDE act – IDE (human) activation, cell-based | P14735 | HEK cells, FAbeta-B cleavage, fluorescence polarization; 0% vehicle, 100% cell-free pure enzyme wells | activation, % at 5.96 µM | 340,000 compounds, 0.073% hits | AID 493087;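 active = activation above the mean of all tested compounds plus 3 SD, set per screening campaign, cut at about 17% in these data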
# ALR inh – inhibitors of human sulfhydryl oxidase ALR; P55789; purified ALR, DTT oxidation, H2O2 HRP-luminol luminescence; inhibition, % (concentration not given with the values); 290,000 compounds, 3.8% hits; AID 485317;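 active = mean replicate inhibition above about 79%, with every replicate also reaching it, limit read from the data; inconclusive = only one of the two criteria met; inactive = mean below limit and not every replicate reaching it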
# Target sequence (P55789 whole entry, looked up): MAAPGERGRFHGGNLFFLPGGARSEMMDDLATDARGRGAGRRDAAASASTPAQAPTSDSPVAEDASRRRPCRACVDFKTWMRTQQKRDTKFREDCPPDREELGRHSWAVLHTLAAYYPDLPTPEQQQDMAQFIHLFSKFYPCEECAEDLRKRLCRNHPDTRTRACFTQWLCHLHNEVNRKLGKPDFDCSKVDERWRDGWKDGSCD
# CaV13 ICDI inh – Disruptors of the CACNA1D IQ motif to Ca2+-dependent inactivation inhibitor domain association, primary screening, Förster resonance energy transfer in intact living …. HEK cells, CFP/YFP FRET ICDI-IQ, plate reader, 10 min; percent FRET-ratio fall versus neutral wells. 340,000 compounds, 0.098% hits. AID 743397. inhibition, % at 12.3 µM;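 active = mean replicate inhibition of at least 30% and at least 1% of replicates passing that level; inconclusive = only one of the two criteria is met; inactive = neither criterion is met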;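 also: 0% = median of the neutral control wells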
# IDE inh – cellular human IDE inhibition; inhibition, % at 5.59 µM; 320,000 compounds, 0.41% hits; HEK cells, FAbetaB cleavage, fluorescence polarization; AID 434962;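 active = percent inhibition above the average of all tested compounds plus 3 SD, set per screening campaign, cut at about 16% in these data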;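 also: IDE supplied by intact live HEK cells; FP after avidin binding of uncleaved biotin substrate so inhibition keeps polarization high; 0% = DMSO wells and 100% = 60 µM reference IDE inhibitor Ii1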
# * hit, by the source's call; ? = inconclusive; nt = no result shown.
SMILES,PfM18AAP inh,PolyA inh,IDE act,ALR inh,CaV13 ICDI inh,IDE inh
COc1cc(NC(=O)Nc2cccc(C(C)=O)c2)cc(OC)c1OC,1.9,3.3,-0.3,98.4*,-4.3,4.0
CCCCc1c(O)nc(SCC(=O)N2CCOCC2)n(-c2ccc(C)cc2)c1=O,nt,nt,nt,nt,-11.0,nt
Cc1oc(-c2ccccc2)nc1CS(=O)CC(=O)NC1CCCCCC1 (stereo unspecified),-18.1,3.1,3.2,99.7*,-5.1,11.4
O=C(O)COc1ccccc1/C=N/NC(=O)CSc1nnc(SCc2ccc(Cl)cc2)s1,2.5,2.2,-2.1,nt,-13.6,2.7
O=C(CSc1nc(NS(=O)(=O)c2ccccc2)cc(=O)[nH]1)Nc1ccc(Cl)cc1,4.8,nt,-6.1,nt,-7.1,nt
CCOC(=O)c1cc(-c2ccccc2)sc1NC(=O)CSc1nncs1,-4.7,-8.4,-2.9,nt,-5.7,2.7
O=C(NCCSc1ccc(Br)cc1)c1ccc2nc[nH]c2c1,-8.4,28.9,20.0*,-18.7,-6.7,1.7
CN1CCN(c2ccc(NC(=O)c3ccc(Cl)cc3)cn2)CC1,1.6,9.9,6.2,94.0*,7.5,4.3
COc1ccc(C(CNc2ccc(C(F)(F)F)cn2)N(C)C)cc1OC (stereo unspecified),-9.1,15.8,2.4,0.0,-3.4,-1.1
O=c1cc(CO)oc(C(Nc2ccccn2)c2ccc(F)cc2)c1O (stereo unspecified),2.3,18.8,0.5,97.7*,-6.7,-1.1
CN1CCN(C/C(=C2/N=C(c3ccccc3)OC2=O)N(C)C)CC1,-3.2,4.0,2.6,97.8*,-8.2,0.7
COc1ccc2c(c1)c(=O)oc1cc(O)ccc12,3.0,-0.3,7.3,-2.6,nt,-5.5
O=c1cc(-c2ccc(O)cc2)oc2c(C3OCC(O)C(O)C3O)c(O)c(C3OC(CO)C(O)C(O)C3O)c(O)c12 (stereo unspecified),nt,3.0,0.3,19.6,nt,-0.5
CC(=O)Nc1ccc(SC[C@H](c2ccccc2)N2CCN(CCc3ccccc3)CCC2=O)cc1,nt,0.7,nt,98.0*,-7.7,10.0
C(=N\Nc1nncc2ccccc12)/c1ccccc1,-0.7,-19.9,2.9,-1.9,-3.9,9.1
CCOC(=O)c1c(N)sc(-c2ccccc2)c1C,10.5,-21.9,-6.7,98.7*,nt,12.9
Oc1cccc(C(=S)N2CCN(Cc3ccccc3)CC2)c1,29.5*,14.0,4.8,19.4,-5.6,1.0
COc1ccc(S(=O)(=O)Nc2ccc3c(c2)C(=O)N([C@@H](C)CO)C[C@@H](C)[C@H](CN(C)S(=O)(=O)c2ccc(F)cc2)OCCCC[C@H](C)O3)cc1,nt,nt,nt,nt,-5.5,nt
Cc1noc(C)c1C(=O)Nc1ccc(N(C)C)cc1,0.6,2.1,1.2,99.1*,nt,0.2
Cc1cc(C(=O)Nc2c(F)cc(F)cc2Br)c(C)o1,4.0,7.4,7.5,96.5*,-4.8,1.4
COc1cc(Nc2c3c(nc4ccccc24)CCC3)cc(OC)c1OC,2.4,14.4,1.4,98.8*,-19.2,5.5
CC(C)(C)C(=O)NC1CCN(CC(=O)Nc2ccc3c(c2)OCO3)CC1,-6.1,-12.5,6.5,0.4,-5.7,-0.4
COc1cc(/C=N/Nc2nnc3c(n2)[nH]c2ccccc23)ccc1O,17.5,3.4,3.8,45.6,-4.9,-4.5
COCCn1c(=O)[nH]c2cc(C(=O)Nc3cc(C)cc(C)c3)ccc2c1=O,-2.9,-14.2,-5.7,2.7,-3.3,4.6
COCCCNC(=O)CCS(=O)(=O)Cc1ccc(C)cc1,-2.5,0.5,-2.0,-0.1,nt,4.0
SMILES,PfM18AAP inh,PolyA inh,IDE act,ALR inh,CaV13 ICDI inh,IDE inh
COc1cccc(-c2nc(CS(=O)(=O)CC(=O)NCCCc3ccccc3)c(C)o2)c1,-3.7,6.4,1.9,-3.6,-13.6,-1.4
Oc1ccc2ccccc2c1C=Nc1ccccc1Br,4.6,23.4,-1.1,-22.9,-6.1,1.0
CC(NC(=S)NC(=O)c1cccs1)c1ccccc1 (stereo unspecified),nt,nt,1.6,11.9,-6.7,2.2
O=C(CN1C(=O)NC2(CCOc3ccccc32)C1=O)NCC(F)(F)F (stereo unspecified),-15.5,-0.6,1.1,0.1,-3.3,0.8
O=c1c(-c2ccc(O)cc2)coc2c([C@@H]3O[C@H](CO)[C@@H](O)[C@H](O)[C@H]3O)c(O)ccc12,nt,nt,0.0,98.7*,-9.2,2.9
COn1c2c(c3c4no[n+]([O-])c4ccc31)CCCC2,0.8,-10.7,1.5,6.2,-5.0,-2.8
COc1ccc(C(=O)N/N=C\c2coc3ccccc3c2=O)cc1,20.4,-10.1,0.1,nt,-4.8,2.4
CCS(=O)(=O)N1CCCC(C(=O)NCCN(C)Cc2ccccc2)C1 (stereo unspecified),7.0,3.5,-3.0,-3.1,nt,0.9
Cc1nn(-c2nnc(C)c(=O)[nH]2)c(C)c1SCC(=O)Nc1ccc(C(C)C)cc1,-0.1,12.8,-5.2,97.6*,nt,2.1
Cc1c(NC(=O)COC(=O)COc2ccc(Nc3ccccc3)cc2)c(=O)n(-c2ccccc2)n1C,12.4,nt,-6.1,99.3*,-2.7,1.6
COc1cc(-c2ccc(N3C(c4ccsc4)=Cc4ccccc4C3CC(C)=O)cc2)cc(OC)c1OC (stereo unspecified),nt,nt,nt,nt,-7.3,nt
CCOC(=O)CSc1nnc(NCC(=O)OC)c(=O)[nH]1,-80.2,15.0,4.3,100.1*,-3.9,4.8
COc1ccc(S(=O)(=O)NNC(=O)c2ccc([N+](=O)[O-])cc2)cc1,18.6,1.3,7.2,-2.4,-3.7,2.4
CCC1(C)CC2(CCCN(CCC(=O)c3ccccc3)C2)CCO1 (stereo unspecified),2.5,-13.9,7.2,14.9,1.7,-2.0
CC(=O)N1CCN(c2nnnn2-c2ccccc2)CC1,5.7,-16.6,1.5,-9.7,nt,2.0
C=CCn1c(=N)n(CC(=O)OCC)c2ccccc21,2.8,0.3,2.6,99.4*,-3.8,12.5
CCOC(=O)C1=C(COc2ccccc2)NC(=O)NC1c1ccc(Br)cc1 (stereo unspecified),11.6,-12.9,1.9,0.8,-3.8,1.7
Cc1cc(C)nc(NS(=O)(=O)c2ccc(NC(=O)c3snnc3C)cc2)n1,4.0,5.0,1.0,-8.7,-3.5,-0.1
Cc1ccc(-c2c(C(=O)O)c(C(=O)O)c3n2CSC3)cc1,-10.2,-15.4,2.1,93.1*,-4.4,0.5
Cc1ccc(-c2nc(CS(=O)CC(=O)NCCCN3CC(C)CC(C)C3)c(C)o2)cc1 (stereo unspecified),2.7,0.9,2.4,99.2*,-3.0,3.6
CNC(=O)N(O)C1N(C)C(=O)N(Cc2ccccc2)C1(C)C (stereo unspecified),7.2,4.7,-3.0,1.1,-4.0,-4.2
COc1ccc(-c2nc(CN3CCC(C(=O)NCC4CCCO4)CC3)c(C)o2)cc1OC (stereo unspecified),2.1,-4.8,5.0,-9.9,-2.1,1.4
CCN(CCNC(=O)C1CCN(S(=O)(=O)c2cccc3nsnc23)CC1)c1ccccc1,5.0,-4.1,2.7,98.6*,-4.3,0.7
COCCN(CCOC)S(=O)(=O)c1ccc(C(=O)Nc2ccc(S(=O)(=O)Nc3nccc(C)n3)cc2)cc1,-1.8,-0.1,-3.3,90.0*,-5.2,-0.7
COc1ccc2c(c1OC)C(=O)OC2Nc1nc(-c2ccc(-c3ccccc3)cc2)cs1 (stereo unspecified),-0.4,-5.6,-3.4,95.9*,-4.8,2.0
COc1ccc(N2CCN(C(=O)CSc3ncn[nH]3)CC2)cc1,nt,-11.6,-0.7,99.1*,-1.8,8.0
